In PubChem BioAssay AID1159580 (chemical genetic matrix, 2015):
Among all 5,500 compounds or so, about 2,000 (36%) were called active. Inconclusive results (about 18%) are left out. Rule as the data show it: active = normalized growth mostly below about 0.91 (no sharp cut-off); inconclusive = no clear call, values can overlap the other calls; inactive = mostly above about 0.92. Some of the results follow.

Assay: chemical genetic growth profiling, strain panel (AID 1159580);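 also: tested at 20 µM; growth read once vehicle control cultures reached saturation at 30 °C; 1 = growth at the plate median or of vehicle wells; lower values mean less growth of the strain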
Conditions: growth OD

Measured: normalized growth

CN(C)CC/C=C1/c2ccccc2COc2ccccc21
inactive: S. cerevisiae deletion strains, locus YKL068W, stronger effect = lower value 1.02 | S. cerevisiae deletion strains, locus YKL085W, strain MDH1 (second series), stronger effect = lower value 1 | S. cerevisiae deletion strains, locus YKL085W, strain MDH1, stronger effect = lower value 1 | S. cerevisiae deletion strains, locus YKL160W, strain elf1, stronger effect = lower value 1.01 | S. cerevisiae deletion strains, locus YKL190W, strain CNB1, stronger effect = lower value 1.02 | S. cerevisiae deletion strains, locus YKR001C, strain vps1, stronger effect = lower value 1 | S. cerevisiae deletion strains, locus YKR026C, strain gcn3, stronger effect = lower value 1.03 | S. cerevisiae deletion strains, locus YKR091W, strain srl3, stronger effect = lower value 1.02 | S. cerevisiae deletion strains, locus YLL001W, strain dnm1, stronger effect = lower value 1.01 | S. cerevisiae deletion strains, locus YLL026W, stronger effect = lower value 1.02 | S. cerevisiae deletion strains, locus YLL041C, strain sdh2, stronger effect = lower value 1.03 | S. cerevisiae deletion strains, locus YLR027C, strain aat2, stronger effect = lower value 1.02 | S. cerevisiae deletion strains, locus YLR039C, strain RIC1, stronger effect = lower value 1.15 | S. cerevisiae deletion strains, locus YLR058C, strain SHM2, stronger effect = lower value 1.01 | S. cerevisiae deletion strains, locus YLR102C, strain apc9, stronger effect = lower value 1.01 | S. cerevisiae deletion strains, locus YLR113W, strain HOG1, stronger effect = lower value 1.09 | S. cerevisiae deletion strains, locus YLR221C, strain rsa3, stronger effect = lower value 1.01 | S. cerevisiae deletion strains, locus YLR258W, strain gsy2, stronger effect = lower value 1.02 | S. cerevisiae deletion strains, locus YLR262C, strain YPT6 (second series), stronger effect = lower value 1.09 | S. cerevisiae deletion strains, locus YLR262C, strain YPT6, stronger effect = lower value 1.14 | S. cerevisiae deletion strains, locus YLR268W, strain sec22, stronger effect = lower value 1.02 | S. cerevisiae deletion strains, locus YLR320W, strain mms22, stronger effect = lower value 1.01 | S. cerevisiae deletion strains, locus YLR330W, strain CHS5, stronger effect = lower value 1.01 | S. cerevisiae deletion strains, locus YLR342W, strain FKS1 (second series), stronger effect = lower value 1 | S. cerevisiae deletion strains, locus YLR342W, strain FKS1, stronger effect = lower value 1.01 | S. cerevisiae deletion strains, locus YLR357W, strain rsc2, stronger effect = lower value 1.02 | S. cerevisiae deletion strains, locus YLR370C, strain arc18, stronger effect = lower value 1.02 | S. cerevisiae deletion strains, locus YLR371W, strain rom2, stronger effect = lower value 1.01 | S. cerevisiae deletion strains, locus YLR384C, strain iki3, stronger effect = lower value 1.03 | S. cerevisiae deletion strains, locus YLR418C, strain cdc73, stronger effect = lower value 0.996 | S. cerevisiae deletion strains, locus YML016C, strain PPZ1, stronger effect = lower value 1 | S. cerevisiae deletion strains, locus YML032C, strain rad52, stronger effect = lower value 1.02 | S. cerevisiae deletion strains, locus YML120C, strain ndi1, stronger effect = lower value 1.04 | S. cerevisiae deletion strains, locus YML124C, strain tub3, stronger effect = lower value 1.02 | S. cerevisiae deletion strains, locus YMR058W, strain fet3, stronger effect = lower value 1.01 | S. cerevisiae deletion strains, locus YMR078C, strain ctf18, stronger effect = lower value 1.03 | S. cerevisiae deletion strains, locus YMR125W, strain sto1, stronger effect = lower value 1.02 | S. cerevisiae deletion strains, locus YMR129W, stronger effect = lower value 1.02 | S. cerevisiae deletion strains, locus YMR205C, strain PFK2, stronger effect = lower value 1.04 | S. cerevisiae deletion strains, locus YMR223W, strain ubp8, stronger effect = lower value 1.03 | S. cerevisiae deletion strains, locus YMR231W, strain pep5, stronger effect = lower value 1.03 | S. cerevisiae deletion strains, locus YMR263W, strain SAP30, stronger effect = lower value 1 | S. cerevisiae deletion strains, locus YMR307W, strain GAS1, stronger effect = lower value 1.05 | S. cerevisiae deletion strains, locus YNL067W, strain RPL9B, stronger effect = lower value 1.01 | S. cerevisiae deletion strains, locus YNL071W, strain lat1, stronger effect = lower value 1.02 | S. cerevisiae deletion strains, locus YNL128W, strain TEP1, stronger effect = lower value 1.01 | S. cerevisiae deletion strains, locus YNL153C, strain GIM3, stronger effect = lower value 0.997 | S. cerevisiae deletion strains, locus YNL183C, strain NPR1, stronger effect = lower value 0.989 | S. cerevisiae deletion strains, locus YNL209W, strain ssb2, stronger effect = lower value 0.985 | S. cerevisiae deletion strains, locus YNL233W, strain BNI4, stronger effect = lower value 1.01 | S. cerevisiae deletion strains, locus YNL248C, strain rpa49, stronger effect = lower value 1.01 | S. cerevisiae deletion strains, locus YNL250W, strain rad50, stronger effect = lower value 1.04 | S. cerevisiae deletion strains, locus YNL271C, strain bni1, stronger effect = lower value 1.01 | S. cerevisiae deletion strains, locus YNL298W, strain CLA4, stronger effect = lower value 1.02 | S. cerevisiae deletion strains, locus YNL307C, strain MCK1, stronger effect = lower value 1.03 | S. cerevisiae deletion strains, locus YNL322C, strain KRE1 (second series), stronger effect = lower value 1.02 | S. cerevisiae deletion strains, locus YNL322C, strain KRE1, stronger effect = lower value 1.02 | S. cerevisiae deletion strains, locus YNR049C, strain mso1, stronger effect = lower value 1.02 | S. cerevisiae deletion strains, locus YNR052C, strain pop2, stronger effect = lower value 1.02 | S. cerevisiae deletion strains, locus YOL006C, strain TOP1, stronger effect = lower value 0.974 | S. cerevisiae deletion strains, locus YOL012C, strain htz1 1.18 | S. cerevisiae deletion strains, locus YOL147C, strain pex11, stronger effect = lower value 1.01 | S. cerevisiae deletion strains, locus YOR001W, strain rrp6, stronger effect = lower value 1.02 | S. cerevisiae deletion strains, locus YOR061W, strain CKA2, stronger effect = lower value 1 | S. cerevisiae deletion strains, locus YOR069W, strain VPS5, stronger effect = lower value 1.01 | S. cerevisiae deletion strains, locus YOR070C, strain gyp1, stronger effect = lower value 1.02 | S. cerevisiae deletion strains, locus YOR080W, strain dia2, stronger effect = lower value 1.03 | S. cerevisiae deletion strains, locus YOR083W, strain WHI5, stronger effect = lower value 0.99 | S. cerevisiae deletion strains, locus YOR106W, strain vam3, stronger effect = lower value 1.02 | S. cerevisiae deletion strains, locus YOR136W, strain idh2, stronger effect = lower value 1.03 | S. cerevisiae deletion strains, locus YOR144C, strain elg1, stronger effect = lower value 1.01 | S. cerevisiae deletion strains, locus YOR184W, strain ser1, stronger effect = lower value 1.05 | S. cerevisiae deletion strains, locus YOR231W, strain MKK1, stronger effect = lower value 1.07 | S. cerevisiae deletion strains, locus YOR265W, strain rbl2, stronger effect = lower value 1.03 | S. cerevisiae deletion strains, locus YOR270C, strain vph1, stronger effect = lower value 1.02 | S. cerevisiae deletion strains, locus YOR290C, strain snf2, stronger effect = lower value 1.01 | S. cerevisiae deletion strains, locus YOR316C, strain cot1, stronger effect = lower value 1.01 | S. cerevisiae deletion strains, locus YPL051W, strain arl3, stronger effect = lower value 1.01 | S. cerevisiae deletion strains, locus YPL055C, strain LGE1, stronger effect = lower value 0.981 | S. cerevisiae deletion strains, locus YPL078C, strain atp4, stronger effect = lower value 1.02 | S. cerevisiae deletion strains, locus YPL106C, strain sse1, stronger effect = lower value 1.02 | S. cerevisiae deletion strains, locus YPL240C, strain hsp82, stronger effect = lower value 1.02 | S. cerevisiae deletion strains, locus YPL241C, strain CIN2, stronger effect = lower value 1.01 | S. cerevisiae deletion strains, locus YPL256C, strain CLN2, stronger effect = lower value 1.04 | S. cerevisiae deletion strains, locus YPR119W, strain clb2, stronger effect = lower value 1.01 | S. cerevisiae deletion strains, locus YPR141C, strain kar3, stronger effect = lower value 1.01 | S. cerevisiae deletion strains, locus YPR163C, strain tif3, stronger effect = lower value 1.01 | S. cerevisiae deletion strains, locus YPR167C, strain met16, stronger effect = lower value 1.02 | S. cerevisiae deletion strains, strain wtn01, stronger effect = lower value 1.03 | S. cerevisiae strains, strain wild type, stronger effect = lower value 1.01
